Measured values from PubChem BioAssay.
Activity calls are given as the source filed them. Unless noted, no rule for the calls is given here.

Legend:
[1] = test system: Wnt5a (protein binding on small-molecule microarray); assay: small molecules binding Wnt5a protein – biophysical, small-molecule microarray, 635/667 nm fluorescence, primary screen (AID 1142); settings: 635 nm fluorescence, higher = more signal;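 also: fluorescence read at 667 nm with signal to noise per printed feature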
[2] = ATP-based viability of Huh7 replicon cells – cell-based, CellTiter-Glo luminescence, basal, 48 h, cytotoxicity control for HCV replication inhibitor project, primary screen (AID 1143); settings: higher = more signal, called active from +8 up or from −8 down;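 also: Huh7 hepatoma cells carrying a hepatitis C replication reporter with no stimulus; test concentration not given here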
[3] = Pseudomonas biofilm growth suppression – PAO1 strain, BacTiter-Glo luminescence, LB-PBS, primary screen (AID 1144); settings: P. aeruginosa PAO1 biofilm, 12 h, higher = more signal
[4] = basal CRE-LacZ reporter activity in PC12 – cell-based, unstimulated, primary screen (AID 1145); settings: no forskolin, luminescence, 4.5 h, higher = more signal, called active from +8 up or from −8 down
[5] = forskolin-driven CRE-LacZ activity in PC12 – cell-based, CRE-LacZ reporter, forskolin-stimulated, primary screen (AID 1146); settings: luminescence, 4.5 h, higher = more signal, called active from +8 up or from −8 down;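 also: PC12 cells with 6xCRE LacZ reporter stimulated by forskolin 10 µM; beta-galactosidase reporter signal reflecting CREB driven transcription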
[6] = molecular target: Streptavidin (Streptomyces avidinii) (UniProt P22629); assay: compounds binding control protein streptavidin – biophysical, small-molecule microarray, 635/667 nm fluorescence, artefact control for SMM compound annotation, primary screen (AID 1147); settings: higher = more signal;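 also: signal reflects streptavidin binding to arrayed compounds as a control protein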
Sequence of Streptavidin (Streptomyces avidinii) (P22629 whole entry, looked up): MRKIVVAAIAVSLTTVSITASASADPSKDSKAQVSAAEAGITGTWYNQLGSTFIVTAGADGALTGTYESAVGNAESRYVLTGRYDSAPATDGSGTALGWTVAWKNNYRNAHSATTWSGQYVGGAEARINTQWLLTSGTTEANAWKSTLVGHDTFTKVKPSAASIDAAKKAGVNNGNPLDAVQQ

[7] = probe aInhba binding on compound microarray – biochemical, small-molecule microarray, 635/667 nm fluorescence, primary screen (AID 1148); settings: higher = more signal;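 also: score merges 667nm spot fluorescence with signal-to-noise for antibody binding to printed compounds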
Torsin-1A (Homo sapiens) [8] = molecular target: Torsin-1A (Homo sapiens) (UniProt O14656); assay: TOR1A wild-type binding on microarray – cell lysate, small-molecule microarray, lysate, 635/667 nm, primary screen (AID 1149); settings: COS7 hTOR1A-WT lysate, 635 nm fluorescence, higher = more signal
Sequence of Torsin-1A (Homo sapiens) (O14656 whole entry, looked up): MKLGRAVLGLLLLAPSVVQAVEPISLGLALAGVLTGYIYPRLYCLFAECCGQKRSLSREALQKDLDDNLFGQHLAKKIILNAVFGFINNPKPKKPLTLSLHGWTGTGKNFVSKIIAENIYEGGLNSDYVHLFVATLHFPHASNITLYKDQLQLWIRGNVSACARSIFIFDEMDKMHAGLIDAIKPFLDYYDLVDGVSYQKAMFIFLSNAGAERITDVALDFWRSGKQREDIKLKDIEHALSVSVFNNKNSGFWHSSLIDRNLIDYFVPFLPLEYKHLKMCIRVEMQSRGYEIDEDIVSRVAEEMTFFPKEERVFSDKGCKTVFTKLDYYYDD

Torsin-1A (Homo sapiens) [9] = molecular target: Torsin-1A (Homo sapiens) (UniProt O14656); assay: torsin A mutant lysate binding on microarrays – cell lysate, small-molecule microarray, COS7 lysate, 635/667 nm fluorescence, primary screen (AID 1150); settings: COS7 hTOR1A mutant lysate, 635 nm fluorescence, higher = more signal;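 also: score pools 667 nm emission and signal to noise measuring lysate protein binding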
[10] = test system: Sonic hedgehog protein (Shh); assay: Sonic hedgehog microarray binding compounds – biochemical, small-molecule microarray, 635/667 nm fluorescence, primary screen (AID 1151); settings: 635 nm fluorescence, higher = more signal;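 also: Shh protein binding to compounds spotted on small-molecule microarray slides; score combines spot fluorescence intensity with signal-to-noise across triplicate slides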

| SMILES | composite z-score [1] | z-score [2] | z-score [3] | z-score [4] | z-score [5] | composite z-score [6] | composite z-score [7] | composite z-score (Torsin-1A (Homo sapiens) [8]) | composite z-score (Torsin-1A (Homo sapiens) [9]) | composite z-score [10] |
| --- | --- | --- | --- | --- | --- | --- | --- | --- | --- | --- |
| COC(=O)[C@H](C)NC(=O)CCC1CC(OC(=O)NCc2ccc3c(c2)OCO3)CC2(CCCC(COC(=O)NCc3cccc(C(F)(F)F)c3)O2)O1 (stereo not given in full) | -0.0362 | -0.109 (inactive) | -0.0589 (inactive) | -0.794 (inactive) | -0.631 (inactive) | 0.634 | 0.0852 | 0.703 | 0.279 | 1.28 |
| Cc1cc2c(nc1C)CCCCN2CC(C)ON=C[C@@H](C)[C@H](OCc1ccccc1)C(C)C (stereo not given in full) | -0.918 | -4.86 (inactive) | 0.207 (inactive) | 2.44 (inactive) | 0.676 (inactive) | -1.88 | -0.26 | -3.92 | -1.34 | -0.436 |
| COC(=O)CC=C[C@@H](C)[C@@H](C=NOC[C@H]1O[C@H](c2ccccc2)C=C[C@@H]1Oc1ccc(OC)cc1)NS(=O)(=O)c1ccc(C)cc1 | -0.308 | -0.588 (inactive) | -0.00695 (inactive) | 3.13 (inactive) | 0.519 (inactive) | -0.184 | -0.23 | -1.46 | 0.339 | -0.863 |
| CC(C)CON=C1C[C@@H](O)[C@@H](O)[C@@H]2[C@@H]3C(=O)N(C[C@@H]4CCCO4)C(=O)[C@@H]3CC[C@@H]12 | 0.0867 | 1.13 (inactive) | -0.184 (inactive) | -0.0246 (inactive) | 0.436 (inactive) | -0.265 | -0.0987 | -0.25 | 0.0844 | -0.321 |
